Test results published in PubChem BioAssay (NCATS).
Inconclusive results are not listed. Activity calls are given as the source filed them. Calls come from the whole dose curve; as a rule, active = well fitted inhibition curve with a large enough effect; inconclusive = small, poorly fitted or top-dose-only effect; inactive = flat fitted curve, though single readings scatter.

Tests used:
Assay in all cases: qHTS profiling for inhibitors of Plasmodium falciparum proliferation (AID 504749); note: nearly all actives have a fitted effect of over 60% in size
Conditions in all cases: P. falciparum in erythrocytes, SYBR Green DNA, 72 h; series mostly up to 28.7 µM
CP262 = test system: CP262
How it was run: (§1)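 Infected RBCs, 0.3% parasitemia/2.5% Hct final; cpd 72 h, 37 C, 5% CO2; lysis buffer with saponin/triton/SYBR Green I, o/n RT dark; FI 485/535; norm. to artemisinin (0.29 uM) and DMSO.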

CP265 = test system: CP265
How it was run: as §1

CP266 = test system: CP266
How it was run: as §1

CP268 = test system: CP268
How it was run: as §1

CP269 = test system: CP269
How it was run: as §1

CP286 = test system: CP286
How it was run: as §1

CP291 = test system: CP291
How it was run: as §1

CP297 = test system: CP297
How it was run: as §1

CP305 = test system: CP305
How it was run: as §1

CP315 = test system: CP315
How it was run: as §1

CP325 = test system: CP325
How it was run: as §1

CP329 = test system: CP329
How it was run: as §1

CP335 = test system: CP335
How it was run: as §1

DFO2036 = test system: DFO2036
How it was run: as §1

DIV14 = test system: DIV14
How it was run: as §1

DIV17 = test system: DIV17
How it was run: as §1

DIV30 = test system: DIV30
How it was run: as §1

Dd2 = test system: Dd2
How it was run: as §1

ECU = test system: ECU
How it was run: as §1

FAB9 = test system: FAB9
How it was run: as §1

Measured: Potency
Potency is the fitted concentration of half-maximal effect.

COc1ccc(Cc2nccc3cc(OC)c(OC)cc23)cc1OC
inactive: CP262 | CP265 | CP266 | CP268 | CP269 | CP286 | CP291 | CP297 | CP305 | CP315 | CP325 | CP329 | CP335 | DFO2036 | DIV14 | DIV17 | DIV30 | Dd2 | ECU | FAB9

CC1(C)O[C@H]2C[C@@H]3[C@H]4CCC5=CC(=O)C=C[C@]5(C)[C@@]4(F)[C@@H](O)C[C@]3(C)[C@]2(C(=O)CO)O1
inactive: CP262 | CP265 | CP268 | CP269 | CP286 | CP291 | CP305 | CP315 | CP325 | CP329 | CP335 | DFO2036 | DIV17 | Dd2 | ECU | FAB9

NC(N)=Nc1nc(CSCC/C(N)=N/S(N)(=O)=O)cs1
inactive: CP262 | CP265 | CP266 | CP268 | CP269 | CP286 | CP291 | CP297 | CP305 | CP315 | CP325 | CP329 | CP335 | DFO2036 | DIV14 | DIV17 | DIV30 | Dd2 | ECU | FAB9

CCCNC(=O)NS(=O)(=O)c1ccc(Cl)cc1
inactive: CP262 | CP265 | CP266 | CP268 | CP269 | CP286 | CP291 | CP297 | CP305 | CP315 | CP325 | CP329 | CP335 | DFO2036 | DIV14 | DIV17 | DIV30 | Dd2 | ECU | FAB9

Cc1cnc(C(=O)O)c[n+]1[O-]
inactive: CP262 | CP265 | CP268 | CP269 | CP286 | CP291 | CP297 | CP305 | CP315 | CP325 | CP329 | CP335 | DFO2036 | DIV14 | DIV17 | DIV30 | Dd2 | ECU | FAB9

CC/C(=C(\c1ccccc1)c1ccc(OCCN(C)C)cc1)c1ccccc1
inactive: CP262 | CP266 | CP297 | CP315 | CP329 | DFO2036 | FAB9
active: DIV14 13.5 µM

CC(=O)CCCCn1c(=O)c2c(ncn2C)n(C)c1=O
inactive: CP262 | CP265 | CP266 | CP268 | CP269 | CP286 | CP291 | CP297 | CP305 | CP315 | CP325 | CP329 | CP335 | DFO2036 | DIV14 | DIV17 | DIV30 | Dd2 | ECU | FAB9

CCN(CC)CCOC(=O)c1ccc(N)cc1
inactive: CP262 | CP265 | CP266 | CP268 | CP269 | CP286 | CP291 | CP297 | CP305 | CP315 | CP325 | CP329 | CP335 | DFO2036 | DIV14 | DIV17 | DIV30 | Dd2 | ECU | FAB9

CCN1CCC[C@H]1CNC(=O)c1cc(S(N)(=O)=O)ccc1OC
inactive: CP262 | CP265 | CP266 | CP268 | CP269 | CP286 | CP291 | CP297 | CP305 | CP315 | CP325 | CP329 | CP335 | DFO2036 | DIV14 | DIV17 | DIV30 | Dd2 | ECU | FAB9

CCCCCN(C)CCC(O)(P(=O)(O)O)P(=O)(O)O
inactive: CP262 | CP265 | CP266 | CP268 | CP269 | CP286 | CP291 | CP297 | CP305 | CP315 | CP325 | CP329 | CP335 | DFO2036 | DIV14 | DIV17 | DIV30 | Dd2 | ECU | FAB9

CC(=O)O[C@]1(C(C)=O)CC[C@H]2[C@@H]3C=C(Cl)C4=CC(=O)[C@@H]5C[C@@H]5[C@]4(C)[C@H]3CC[C@@]21C
inactive: CP265 | CP315 | CP329 | DFO2036 | Dd2 | ECU | FAB9

C[N+](C)(C)CCCCCC[N+](C)(C)C
inactive: CP262 | CP265 | CP266 | CP268 | CP269 | CP286 | CP291 | CP297 | CP305 | CP315 | CP325 | CP329 | CP335 | DFO2036 | DIV14 | DIV17 | DIV30 | Dd2 | ECU | FAB9

O=C(NCCN1CCOCC1)c1ccc(Cl)cc1
inactive: CP262 | CP265 | CP266 | CP268 | CP269 | CP286 | CP291 | CP297 | CP305 | CP315 | CP325 | CP329 | CP335 | DFO2036 | DIV14 | DIV17 | DIV30 | Dd2 | ECU | FAB9

CCN(CC)CCNC(=O)c1ccc(N)cc1
inactive: CP262 | CP265 | CP266 | CP268 | CP269 | CP286 | CP291 | CP297 | CP305 | CP315 | CP325 | CP329 | CP335 | DFO2036 | DIV14 | DIV17 | DIV30 | Dd2 | ECU | FAB9
